24 molecules from PubChem BioAssay AID372 (MTDP, 2006) can be followed below.

Molecules are shown by their SMILES. Among all 100,000 compounds or so, about 770 (0.77%) were called active. Only a selection was taken, and actives are over-represented in it overall. A number with no mark means an inactive call. Rule as the data show it: active = inhibition above about 50%; inactive = the rest.

For orientation: inhibition means the share of the control response that was lost under treatment.

The assay has as its target Gag-Pol polyprotein (Human immunodeficiency virus type 1 group M subtype B (isolate HXB2)) (UniProt P04585). As to the kind of experiment: RNase H inhibition, HIV 1 Gag Pol polyprotein, FRET biochemical assay, screening (AID 372). Particulars: HIV-1 RT RNase H, FRET RNA/DNA substrate fluorescence; at 10 µM; hits give high values.
Consider `CCOc1ccc(C(=O)NC(=S)Nc2cc(-c3nc4cc(C)ccc4o3)ccc2Cl)cc1`, for which the inhibition is 60% (active). Next, `CCn1c2ccccc2c2ccc(-c3nn(-c4ccccc4)cc3C=O)cc21`: 11%; `Cc1cc2nc3s/c(=C/c4ccc(F)cc4)c(=O)n3c2cc1C`: 1%. Next, `O=C1NC(=S)S/C1=C/c1cccc(OCc2ccccc2Cl)c1`: 42%; `O=c1[nH]n(-c2ccccc2)c(O)c1/C=C1\C=Nc2ccccc21`: 10%. For `CN(c1ccc(C(=O)Nc2cc(Cl)ccc2Cl)cc1)S(=O)(=O)c1ccccc1`, the inhibition is 54% (active). The result for `CC(=O)OCCN1C(=O)c2ccc(Oc3cccc(Oc4ccc5c(c4)C(=O)N(CCOC(C)=O)C5=O)c3)cc2C1=O` reads 10%. Turning to `Cc1ccc(C(=O)NC(=S)Nc2cc(Cl)cc(Cl)c2)cc1C`, the inhibition was 50% (active). The result for `O=c1oc2ccccc2cc1-c1csc(-c2ccc(O)cc2)n1` reads 43%; that for `O=C(Nc1nnc(CSCc2ccccc2Cl)s1)Nc1ccc(Cl)cc1Cl`, 46%; that for `C=CCNC(=O)CN(c1cccc(OC)c1)S(=O)(=O)c1ccccc1`, 0%. Next, `Cc1ccc(-c2n[nH]c(=S)n2N=Cc2ccc(-c3ccccc3)cc2)cc1`: 56% (active); `CC1=NN(c2cccc(Cl)c2)C(=O)/C1=C/c1ccc(-c2ccccc2[N+](=O)[O-])o1`: 1%. Consider `COc1cc(/C=C2/SC(=S)NC2=O)ccc1OC(C)C`, for which the inhibition was 1%. The result for `COc1ccc(C(=O)NC(=S)Nc2ccc(-c3nc4ccc(C)cc4o3)cc2)cc1[N+](=O)[O-]` reads 54% (active); that for `O=C(Nc1ccc(Cl)cc1)c1ccccc1C(=O)c1ccc(Cl)cc1`, 18%; that for `CCOc1ccc(-n2c(O)c(C3=c4cc(Br)ccc4=NC3=O)sc2=S)cc1`, 9%. The result for `CCC(C)NC(=O)CSCc1ccccc1Cl` (centres undefined) reads 0%.

As to `COc1ccc(/C=C(C(=O)O)/C(C)=C/C(=O)O)c(OC)c1`, the inhibition was 7%.

Turning to `CCOc1ccc(N2C(=O)NC(=O)/C(=C/c3cccc4ccccc34)C2=O)cc1`, the inhibition was 73% (active).

As to `Cc1c(-c2ccc(/C=N/N=C3/NC(=O)CS3)o2)ccc([N+](=O)[O-])c1C`, the inhibition was 45%. For `Cc1cc(Cl)ccc1OC(=O)c1ccc(Br)cc1`, the inhibition is 34%. Next, `COc1cc([N+](=O)[O-])ccc1-c1ccc(/C=C2\C(=O)N(c3ccc(C(=O)O)cc3)N=C2C)o1`: 26%.

Regarding `CCOC(=O)c1c(N)sc(C(=O)Nc2ccc(OC)cc2)c1C`, the inhibition was 9%.
